Test results taken from ChEMBL document CHEMBL3988442, “University of Dundee, Small-Polar-MMV Screening Library” (2021).
About 900 (1.7%) of roughly 53,000 compounds showed an effect of 50% or more. The sample holds strong results, similar compounds and a random draw of the others, so the mix is not that of the screen.

Tested on: Mycobacterium tuberculosis
Assay: Cornell - Phenotypic assay to identify agents that inhibit growth of Mycobacterium tuberculosis
Format: functional
Set-up: scale not given: direction of the effect not stated beside the values
Conditions: 10 mM as filed; unlikely as a test dose

| Structure (SMILES) | Percent Effect |
| --- | --- |
| O=C(NCc1ccco1)[C@@H]1CCO[C@@H]2CCN(c3ncccn3)C[C@@H]21.O=C(O)C(F)(F)F | -22.51% |
| COC(=O)[C@H](CCSC)NC(=O)Cc1c(C)nn(-c2ccccc2)c1C | 83.92% |
| CCn1ccc(CNC(=O)c2cc(OC)cc(OC)c2)n1 | 3.102% |
| Cn1cccc1CN(C(=O)Cc1cccs1)C1CC1 | 91.3% |
| CN1CCOC(C)(C(=O)Nc2nccs2)C1 (configuration not stated) | -67.22% |
| CCOCC(=O)Nc1ncn(Cc2cccc(Br)c2)n1 | -12.98% |
| Cc1ccc(CN2CC[C@H]3OCC[C@@H](c4nc(C)no4)[C@H]3C2)cc1 | 12.84% |
| Cc1ccc(CN2Cc3c(C(=O)N4CCN(C)CC4)nn(C)c3C2)s1.O=C(O)C(F)(F)F.O=C(O)C(F)(F)F.O=C(O)C(F)(F)F | -2.835% |
| CCc1onc(C)c1C(=O)N1CCC(c2cc3ncccc3cn2)CC1 | -10.62% |
| Cc1nc(CNC(=O)c2cc(Cn3ccnc3C(C)C)[nH]n2)sc1C | -7.755% |
| CCCc1cc(CNC2CCN(c3cc(C(C)C)nc(C)n3)CC2)on1 | -3.278% |
| Cc1nc(CN2CC(CO)Oc3ccccc32)sc1C (configuration not stated) | 83.41% |
| COc1cc(N2C[C@H]3OCC[C@H]3[C@H](C(=O)N3CCCC3)C2)ncn1 | -33.02% |
| Cc1nn(C)cc1-c1cc(C(F)(F)F)n(CCCN)n1 | -15.46% |
| CC[C@H]1N(C)CCC[C@]12CCC(=O)N2Cc1ccncc1.O=C(O)C(F)(F)F.O=C(O)C(F)(F)F | 4.525% |
| CC(=O)N1CCOC(Cc2cccc(C(F)(F)F)c2)C1 (configuration not stated) | 25.26% |
| COCCN(Cc1ccco1)Cc1nc(-c2ccsc2)no1 | -23.17% |
| CNC(=O)[C@H]1C[C@@H]2CN(C(=O)c3ccc(C)o3)C[C@@H]2N1S(C)(=O)=O | 18.79% |
| COc1cccc2c1OCC(Cc1ccc(N)nc1C)C2 (configuration not stated) | 28.19% |
| c1cnc2[nH]c(C3CCCC3)c(CN3CCCCC3)c2c1 | 34.75% |
| CCc1nccn1C1CCCN(C(=O)c2csc(COC)n2)C1 (configuration not stated) | 19.86% |
| Cc1cc(OCC(=O)NC(C)c2ccc(N3CCOCC3)cc2)no1 (configuration not stated) | 4.093% |
| Cc1cc(F)ccc1N1CCC(N2C[C@@H](CN(C)C)[C@@H](CO)C2)CC1 | 20.05% |

| Structure (SMILES) | Percent Effect |
| --- | --- |
| C1CN(Cc2noc(C3CC3)n2)CCN(Cc2nnc(C3CC3)o2)C1 | -22.59% |
| O=C(Nc1nccs1)c1csc(NC2CCCC2)n1 | 105.9% |
| Cn1cc(S(=O)(=O)N2CCC(OCCCc3ccccc3)C2)cn1 (configuration not stated) | 25.94% |
| Cc1nonc1OCCNC(=O)COc1ccc(Cl)cc1Cl | 17.56% |
| CCC(CO)(CO)NC(=O)C1CCC(=O)N(CCc2ccccc2)C1 (configuration not stated) | 9.017% |
| CN(C)[C@@H]1CN(Cc2cccnc2)C[C@H]1c1cn(C)c2ccccc12.Cl | 6.134% |
| CCC(=O)N1CCC(c2nc(N3CCCC3)ncc2S(C)(=O)=O)CC1 | -19.63% |
| Cc1cnn(CCNCc2ccc(OCc3cccnc3)cc2)c1 | -17.94% |
| CC1CCN(c2ccnc3ccc(Br)cc23)CC1 | 84.63% |
| COC(=O)C(NC(=O)COC1CCCC1)c1cc(F)ccc1F (configuration not stated) | 63.8% |
| CC(C)c1cc(C(=O)N2CCN(Cc3ccsc3)CC2)n[nH]1 | 50.59% |
| N#Cc1cn[nH]c1NCc1cc(I)cc(I)c1O | 104.4% |
| CCCNc1ccc(C(=O)NCCc2cccc(Cl)c2)cn1 | -5.958% |
| COCCC(=O)Nc1nccn1Cc1ccc(Br)cc1 | 27.83% |
| CSCc1cccc(NC(=O)N2CCC(N3CC=CC3)C2)c1 (configuration not stated) | -39.08% |
| O=C(NC1CCC1)C1=NOC2(CCN(Cc3ccccc3)C2)C1 (configuration not stated) | -9.005% |
| CC1(C)OC(=O)N(CC(=O)N2CCC(c3ccccc3Cl)C2)C1=O (configuration not stated) | 25.58% |
| Cc1cccc(CN2C(=O)C[C@H]3[C@@H]2CCN3Cc2ccc(F)cc2)n1.O=C(O)C(F)(F)F.O=C(O)C(F)(F)F | 15.09% |
| CC(C)c1cc(C(=O)NCC2CCCN(c3ncccn3)C2)n(C)n1 (configuration not stated) | 10.83% |
| CCc1ncnc(N2CCOCC2C2CC2)c1F (configuration not stated) | 0.2478% |
| CN(C)c1ncc(NS(=O)(=O)c2ccc(OC(F)(F)F)cc2)cn1 | 23.91% |
| Cc1cc(N2CCC(Cc3ccccc3)CC2)ncn1 | 22.55% |
| OCCNc1nccc(-c2cn3nccc3nc2C2CCCCC2)n1 | 15.49% |

| Structure (SMILES) | Percent Effect |
| --- | --- |
| CN1CCOC(CNCc2cnc(C(C)(C)C)s2)C1 (configuration not stated) | 18.35% |
| CN1CC(=O)N(c2ccsc2)CC12CCN(S(=O)(=O)C1CC1)C2.O=C(O)C(F)(F)F (configuration not stated) | 6.764% |
| CN1C(=O)CCCC12CCCN(Cc1cccs1)C2.O=C(O)C(F)(F)F (configuration not stated) | 15.82% |
| Cc1ccc(N2N=C(C(N)=O)S(=O)(=O)c3cccnc32)cc1 | 106.9% |
| CC1c2cccn2CCN1C(=O)CCc1nc(C2CC2)no1 (configuration not stated) | 7.661% |
| COc1ccc(CNCC2CCN(c3ccccc3OC)C2)cc1O (configuration not stated) | 59.98% |
| Cc1cncc(C2CCN(Cc3ccncc3)CC2)n1 | 18.56% |
| O=S(=O)(c1ccc(F)cc1F)N1CCCCC1c1nnc2n1CCCC2 (configuration not stated) | 10.12% |
| O=C(Cn1cc(Cl)cn1)NCCN1CCC(O)(c2ccc(F)cc2)CC1 | 36.23% |
| O=C(O)c1cc(-c2ccn(CC3CC3)n2)n2ccccc12 | 99.83% |
| CCCNC(=O)NC(=O)CNC(C)(C)c1ccc2c(c1)OCO2 | 0.4574% |
| OCC1CN(Cc2nc(C(F)(F)F)cs2)c2ccccc2O1 (configuration not stated) | 105.7% |
| CNC(=O)C1CCN(C(=O)NCc2ccc(-c3ccn[nH]3)cc2)CC1 | -24.99% |
| Cc1nn(C)cc1C1CC(=O)Nc2c1cnn2C (configuration not stated) | 30.3% |
| Cc1noc(C)c1NC(=O)CCn1cc(Br)ccc1=O | 22.38% |
| Cc1ccccc1CC1(CO)CCCN(c2ncncc2C(C)C)C1 (configuration not stated) | 81.01% |
| CCCN(C(=O)c1cccnc1)c1nc2c(s1)CCc1c-2cnn1C | 30.71% |
| COC(=O)N1CC2=CC(C)(C)COc3ccc(OC)c(c32)C1 | 31.49% |
| CCC1CNCc2cc3c(C)ccc(C)c3nc2O1 (configuration not stated) | 61.63% |
| CN1CCC2(CC1)C(=O)N(CC1CC1)c1ccccc12.O=C(O)C(F)(F)F | 8.295% |
| COc1cc(C2(C(=O)N3CCCC(n4cncn4)C3)CC2)ccc1C (configuration not stated) | 9.425% |
